Compound activity as filed in PubChem BioAssay.
Hits are enriched below; roughly 1.5% of the tested compounds scored in any of these assays.
MbtI inh = MbtI salicylate synthase inhibitors, primary screen, biochemical, fluorescence intensity; P9WFX0; purified MbtI enzyme, fluorescence intensity read-out; inhibition, % (test concentration not listed); 100,000 tested, 0.89% active; AID 493033, 2011; in the data active means inhibition mostly above about 56%, no sharp cut-off; inactive means mostly below about 77%
Target sequence (P9WFX0 whole entry, looked up): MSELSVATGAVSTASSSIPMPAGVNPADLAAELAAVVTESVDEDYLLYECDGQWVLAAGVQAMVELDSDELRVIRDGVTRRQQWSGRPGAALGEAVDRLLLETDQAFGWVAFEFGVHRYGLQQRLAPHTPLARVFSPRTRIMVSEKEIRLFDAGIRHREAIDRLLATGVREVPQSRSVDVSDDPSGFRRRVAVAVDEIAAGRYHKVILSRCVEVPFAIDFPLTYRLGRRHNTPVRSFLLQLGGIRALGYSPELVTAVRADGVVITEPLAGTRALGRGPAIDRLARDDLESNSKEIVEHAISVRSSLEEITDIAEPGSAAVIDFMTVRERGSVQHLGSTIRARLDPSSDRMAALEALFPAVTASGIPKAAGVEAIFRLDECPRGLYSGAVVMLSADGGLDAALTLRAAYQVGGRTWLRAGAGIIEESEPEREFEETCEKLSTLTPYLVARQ
Mtb MenB inh = M. tuberculosis MenB inhibitors, primary screen, biochemical, absorbance; AID 540299, 2011; MenB enzyme assay, absorbance read-out; inhibition, % (test concentration not listed); 100,000 tested, 0.43% active; 1,4-dihydroxy-2-naphthoyl-CoA synthase (Mycobacterium tuberculosis (strain ATCC 25618 / …; in the data active means inhibition above about 21%, passing the limit was not always enough
Polio RdRp inh = poliovirus RdRp elongation inhibitors, primary screen, biochemical, fluorescence polarization, total intensity | poliovirus polymerase elongation; hits give low values | 150,000 tested, 0.66% active | % elongation, % (compound at 16.7 µg/mL); in the data active means % elongation below about 90%
AID504770 = growth inhibition of E. coli YBA685, primary screen, V. cholerae RctB inhibitors. 130,000 tested, 0.27% active. E. coli YBA685 rctB-dependent plasmid, OD600 growth, 3 h; hits give low values. z-score (concentration not given with the values); in the data active means z-score below about -2, passing the limit was not always enough
Each line names hits and unclear results; the compound was inactive in the other large screens.

Cc1cc(C(=O)CSc2n[nH]c(COc3ccc(Cl)cc3)n2)c(C)n1-c1nccs1	none
CN(C)S(=O)(=O)c1cccc(-c2nnc3n2N=C(c2cccs2)CS3)c1	MbtI inh 97.3, Polio RdRp inh 76.0
CCS(=O)(=O)N1Cc2ccccc2CC1C(=O)OCc1ccc(C#N)cc1 (stereo not given)	none
CC(C)OC(=O)Cn1c(C2CC2)nc2ccccc2c1=O	Mtb MenB inh 31
COc1ccc(S(=O)(=O)C(F)(F)F)cc1NC(C)=O	none (no result: Mtb MenB inh)
O=C(O)/C=C/C(=O)NCc1cccs1	none (no result: MbtI inh, Mtb MenB inh, Polio RdRp inh)
O=C1NC(=O)N(Cc2ccco2)C(=O)/C1=C\c1ccco1	none
CCC(C)n1c(=O)[nH][nH]c1=S (stereo not given)	MbtI inh 51
O=C(N/N=C/c1ccco1)C1CN(S(=O)(=O)c2ccccc2)CCN1S(=O)(=O)c1ccccc1 (stereo not given)	MbtI inh 84
Cc1ccc(C)n1-c1cc(Cl)ccc1C(=O)O	Polio RdRp inh 84
Cc1cc(C(=O)O)no1	Mtb MenB inh 32
CC(NC(=O)c1cc(=O)[nH]c2ccc(S(=O)(=O)N3CCOCC3)cc12)C12CC3CC(CC(C3)C1)C2 (stereo not given)	Polio RdRp inh -9.0
CCn1nc(C(=O)Nc2sccc2C(N)=O)c2ccccc2c1=O	none
COC(=O)c1sc(=S)n(-c2cccc(OC)c2)c1N	MbtI inh 96
CC1CCN(C(=O)CN(CCc2ccccc2)S(C)(=O)=O)CC1	none
C[C@H]1c2cccc(O)c2C(O)=C2C(=O)C3(O)C(O)=C(C(N)=O)C(=O)[C@@H](N(C)C)[C@@H]3[C@@H](O)[C@@H]21 (stereo not given in full)	none (no result: AID504770)
NS(=O)(=O)c1ccc(NC(=O)CCC(=O)Nc2ccc(S(N)(=O)=O)cc2)cc1	none
O=C(/C=C/c1ccccc1)Oc1ccccc1	none
Nc1cccc2cccc(C(=O)O)c12	Polio RdRp inh 89.0 (no result: Mtb MenB inh)
CC(=O)OCCNc1nc(-c2ccccc2)nc2ccccc12	none (no result: MbtI inh, Mtb MenB inh, Polio RdRp inh)
Cc1cc(=S)[nH]c2ccccc12	MbtI inh 61
Cc1ccc(S(=O)(=O)N2CCCCC2C(=O)NC(C)c2ccc3c(c2)OCCO3)cc1 (stereo not given)	AID504770 -2.1
CN(C)c1cccc(NC(=O)c2cccs2)c1	none (no result: Mtb MenB inh)
CCn1cc(C(=O)O)c(=O)c2cc(F)c(F)cc21	none
COc1ccc(OC)c(S(=O)(=O)N2CC(C)N(S(=O)(=O)c3cc(OC)ccc3OC)CC2C)c1 (stereo not given)	none (no result: Mtb MenB inh, Polio RdRp inh)
CNC(=O)c1sc(=S)n(-c2ccccc2)c1N	MbtI inh 66
